From PubChem
A selection: hits, their analogues and other compounds. The true share with any hit is near 21%.
Pf growth 48h – P. falciparum growth inhibition at 48 hours (one generation) | P. falciparum luciferase growth in erythrocytes, 48 h | Potency, µM (doses to about 28.7 µM), hits mostly inhibitors | hit rate 5.9% among 310,000 | AID 504832
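Luciferase-expressing P. falciparum in infected erythrocytes (2% hematocrit, 0.1% parasitemia final) in RPMI 1640/0.5% Albumax were exposed to compound for 48 hours at 37 C, 5% CO2; growth read as luminescence.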
Pf growth 96h – P. falciparum growth inhibition at 96 hour, primary screen for plastid delayed-death inhibitors | P. falciparum luciferase reporter growth, 96 h | Potency, µM (highest dose often 28.7 µM), usual class: inhibitors | hit rate 6.9% among 320,000
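Luminescence readout: decreased luciferase signal marks inhibited growth of reporter-expressing P. falciparum in infected red cells (2% hematocrit, 0.05% parasitemia final), exposed to compound two generations (96 h, 37 C, 5% CO2).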
NS1 function inh – influenza NS1 inhibition | Potency, µM (titrated, usually from 46.1 µM) | hit rate 0.4% among 270,000; calls by dose curve; note: actives are rising curves; nearly all actives have a fitted effect of over 50% in size
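In this qHTS, NS1 from influenza A is expressed in budding yeast, where it slows growth. Cells are switched from glucose to 2% galactose medium (pH 6.0, -URA), treated with compound, and growth recovery is read at OD600.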
Giardia FBPA inh-1 – inhibitors of Giardia lamblia fructose-1,6-bisphosphate aldolase | A8B2U2 | purified Giardia FBPA | Potency, µM (doses to about 59.6 µM), usual class: inhibitors | hit rate 0.71% among 290,000; note: nearly all actives have a fitted effect of over 55% in size
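40 nM FBPA preincubated 10 min at RT with compound (up to 57.5 uM final), then substrate plus GAPDH/TPI/NAD/arsenate coupling and diaphorase/resazurin added. Fluorescence read after 20 min at RT, 525/598 nm.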
Shiga toxin inh – inhibitors of Shiga toxin in Vero cells; inhibition, % at 38.7 µM; hit rate 9.2% among 290,000; AID 2315; Vero cells, Shiga toxin protein synthesis inhibition reporter; in the data active = inhibition mostly above about 28%, no sharp cut-off; inactive = mostly below about 43%
Cycloheximide cs – counter-screen for Shiga toxin inhibitors: cycloheximide protein synthesis inhibition | cell reporter, cycloheximide protein synthesis inhibition counterscreen | max response, % | hit rate 12% among 300,000; in the data active = max response mostly above about 13%, no sharp cut-off; inactive = mostly below about 14%; note: read at 38.3 µM for the half of the compounds with a filed dose
Giardia growth – Giardia lamblia growth inhibition | shares compounds with Giardia FBPA inh-1 | Giardia lamblia trophozoite growth inhibition | Potency, µM (series often up to 57.5 µM), most hits filed as inhibitors | hit rate 5% among 1,500 | AID 2785;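 note: trophozoites exposed to compound for 48 h at 37 °C; nearly all actives have a fitted effect of over 70% in size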
Mammalian tox – counter-screen for Giardia aldolase inhibitors: mammalian cell toxicity. shares compounds with Giardia FBPA inh-1. mammalian cell viability counter-screen, qHTS. Potency, µM (top dose mostly 57.5 µM), hits mostly inhibitors. hit rate 4% among 1,500. AID 2786;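 note: Chinese hamster ovary cells used as mammalian cytotoxicity surrogate; viability measured as cellular ATP by luminescence; compound exposure lasted 48 h before reading; nearly all actives have a fitted effect of over 60% in size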
Giardia FBPA inh-2 – confirmation of Giardia fructose-bisphosphate aldolase inhibitors | shares compounds with Giardia FBPA inh-1 | Potency, µM (doses to about 57.5 µM), hits mostly inhibitors | hit rate 5% among 1,500 | purified Giardia aldolase enzyme activity, qHTS; note: nearly all actives have a fitted effect of over 45% in size
Rabbit FBPA inh – blocks rabbit muscle aldolase in Giardia aldolase selectivity test. hit rate 4% among 1,500. Potency, µM (titrated, usually from 57.5 µM), most hits filed as inhibitors. shares compounds with Giardia FBPA inh-1. Rabbit muscle FBPA enzyme inhibition, selectivity counter-screen; note: nearly all actives have a fitted effect of over 60% in size
Target sequence (P00883 whole entry, looked up): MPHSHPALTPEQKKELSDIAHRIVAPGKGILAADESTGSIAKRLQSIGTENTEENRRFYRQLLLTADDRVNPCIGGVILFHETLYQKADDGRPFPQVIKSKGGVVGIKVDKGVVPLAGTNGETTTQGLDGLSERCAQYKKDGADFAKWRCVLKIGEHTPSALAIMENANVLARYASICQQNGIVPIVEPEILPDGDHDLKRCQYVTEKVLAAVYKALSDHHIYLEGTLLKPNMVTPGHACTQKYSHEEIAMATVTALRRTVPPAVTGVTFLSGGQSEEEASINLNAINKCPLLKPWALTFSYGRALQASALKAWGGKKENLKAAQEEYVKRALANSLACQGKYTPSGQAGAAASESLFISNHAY
GAPDH coupling – GAPDH inhibition flagged for Giardia aldolase hits; shares compounds with Giardia FBPA inh-1; GAPDH coupling enzyme counterscreen, biochemical, qHTS; Potency, µM (highest dose often 57.5 µM), most hits filed as inhibitors; hit rate 6% among 1,500; AID 2795; note: nearly all actives have a fitted effect of over 55% in size
Large screens that a line does not name were inactive (follow-up assays come after a bar, where shown); [ ] = remark or other dose. Unless noted, calls come from the whole dose curve; as a rule, active = well fitted curve in the direction sought with a large enough effect; inconclusive = small, poorly fitted or top-dose-only effect, or another doubt; inactive = no such curve, though single readings can be large; an effect the other way counts as inactive or inconclusive.

NC(=O)C1CCCN1C(=O)C(Cc1cnc[nH]1)NC(=O)C1CCC(=O)N1 (stereo unspecified)	none (no result: Pf growth 48h, Pf growth 96h, NS1 function inh)
Cc1nc2ccccn2c1-c1csc(Nc2cccc(C(=O)O)c2)n1	Giardia FBPA inh-1 inconclusive
Cc1ccccc1CN1CCN(C(=O)c2ccco2)CC1	Giardia FBPA inh-1 25µM, Cycloheximide cs 33 | Giardia growth inactive[10.4 µM] | Mammalian tox inactive | Giardia FBPA inh-2 inactive | Rabbit FBPA inh inactive | GAPDH coupling inactive
COc1ccc(-n2c(C)cc(=O)[nH]c2=O)cc1	Pf growth 96h inconclusive
O=C(Nc1nc(-c2ccccn2)cs1)c1ccc([N+](=O)[O-])o1	Pf growth 48h 2.9µM, Pf growth 96h 2.3µM (no result: Giardia FBPA inh-1) | Giardia FBPA inh-2 inactive | Rabbit FBPA inh inactive | GAPDH coupling inactive
COC(CNC(=O)C1CC(=O)N(CCc2ccc(C)cc2)C1)OC (stereo unspecified)	none
COc1ccc(S(=O)(=O)N2CCC(C(=O)NCC3CCCCC3)CC2)cc1	none
CN(C)c1ccc(C(=S)N2CCN(Cc3ccccc3)CC2)cc1	Giardia FBPA inh-1 6.3µM | Giardia growth inactive | Mammalian tox inactive | Giardia FBPA inh-2 inactive | Rabbit FBPA inh inconclusive | GAPDH coupling inconclusive
COc1cc2c(cc1OC)C(c1ccccc1)=NCC2	Pf growth 96h inconclusive
Cc1ccccc1NC(=S)NNC(=O)c1ccco1	Giardia FBPA inh-1 7.9µM, Shiga toxin inh 52, Cycloheximide cs 32 | Giardia growth inconclusive | Mammalian tox inactive | Giardia FBPA inh-2 inactive | Rabbit FBPA inh inactive | GAPDH coupling inactive
CN(C)S(=O)(=O)Nc1cccc(NC(=O)CC23CC4CC(CC(C4)C2)C3)c1	none
COc1ccc(-c2nc(CS(=O)CC(=O)NC(C)CCc3ccccc3)c(C)o2)cc1OC (stereo unspecified)	none
Oc1ccc(C(=S)N2CCN(Cc3ccccc3)CC2)cc1	Giardia FBPA inh-1 18µM | Giardia growth inactive | Mammalian tox inactive | Giardia FBPA inh-2 inactive | Rabbit FBPA inh inactive | GAPDH coupling inactive
O=C(NC(=S)Nc1ccccc1[N+](=O)[O-])c1ccco1	Pf growth 96h inconclusive, Giardia FBPA inh-1 16µM, Cycloheximide cs 22 (no result: NS1 function inh) | Giardia growth 35µM | Mammalian tox inactive | Giardia FBPA inh-2 inactive | Rabbit FBPA inh inactive | GAPDH coupling inactive
COC(=O)NC(/C(C(=O)OC)=C(\C)NCc1ccccc1)c1ccc(Cl)cc1 (stereo unspecified)	none (no result: Pf growth 48h, Pf growth 96h, NS1 function inh, Shiga toxin inh, Cycloheximide cs)
O=C(Nc1nc(-c2ccccn2)cs1)c1ccc2c(c1)OCCO2	Pf growth 96h inconclusive, Giardia FBPA inh-1 18µM, Shiga toxin inh 62, Cycloheximide cs 44 | Giardia growth inactive[10.4 µM] | Mammalian tox inconclusive | Giardia FBPA inh-2 inactive | Rabbit FBPA inh inactive | GAPDH coupling inactive
Cc1cc(S(=O)(=O)Nc2ccc(C(=O)NCC(C)(C)N3CCOCC3)cc2)ccc1F	none (no result: Giardia FBPA inh-1)
CSc1ncccc1C(=O)NCC(c1cccs1)N1CCOCC1 (stereo unspecified)	Pf growth 48h inconclusive (no result: NS1 function inh, Giardia FBPA inh-1, Shiga toxin inh, Cycloheximide cs)
c1ccc(Cn2cc(CNc3ccccc3)nn2)cc1	none
Cc1ccc(C2(c3ccc(C)c(O)c3C)CCN(C)CC2)c(C)c1O	none (no result: Pf growth 48h, Pf growth 96h, Giardia FBPA inh-1, Shiga toxin inh, Cycloheximide cs)
Cc1ccc(NC2c3ccccc3C(=O)N2c2cccnc2)cc1 (stereo unspecified)	Pf growth 96h inconclusive
N#Cc1cnn2c(N)c(-c3ccc(Cl)cc3)cnc12	none (no result: NS1 function inh)
CCOC(=O)C1CCCN(CCC(=O)Nc2cccc(Cl)c2C)C1 (stereo unspecified)	Giardia FBPA inh-1 inconclusive
COC(=O)c1cc(OC)c(OC)cc1NC(=S)NC(=O)c1ccco1	Giardia FBPA inh-1 13µM | Giardia growth inactive | Mammalian tox inactive | Giardia FBPA inh-2 inactive | Rabbit FBPA inh inactive | GAPDH coupling inactive
CCCCCCc1cc2cc(S(=O)(=O)c3ccc(F)c(Cl)c3)c(=O)oc2cc1O	Pf growth 48h inconclusive, Pf growth 96h inconclusive
Oc1ccc(Nc2nc(-c3cccs3)cs2)cc1	none
